Screening data (PubChem)
Only some compounds are listed: those with a hit (about 2.4% of all), similar ones and a draw of the others.
M1 PAM – human CHRM1 positive allosteric modulation; P11229; CHO-K1 hM1, Fluo-8 calcium fluorescence, ACh EC20; 0% = ACh EC20, 100% = maximal ACh; activation, % at 3 µM; 360,000 compounds, 0.088% hits; AID 588819; in the data active = activation above about 19%, passing the limit was not always enough
Target sequence (P11229 whole entry, looked up): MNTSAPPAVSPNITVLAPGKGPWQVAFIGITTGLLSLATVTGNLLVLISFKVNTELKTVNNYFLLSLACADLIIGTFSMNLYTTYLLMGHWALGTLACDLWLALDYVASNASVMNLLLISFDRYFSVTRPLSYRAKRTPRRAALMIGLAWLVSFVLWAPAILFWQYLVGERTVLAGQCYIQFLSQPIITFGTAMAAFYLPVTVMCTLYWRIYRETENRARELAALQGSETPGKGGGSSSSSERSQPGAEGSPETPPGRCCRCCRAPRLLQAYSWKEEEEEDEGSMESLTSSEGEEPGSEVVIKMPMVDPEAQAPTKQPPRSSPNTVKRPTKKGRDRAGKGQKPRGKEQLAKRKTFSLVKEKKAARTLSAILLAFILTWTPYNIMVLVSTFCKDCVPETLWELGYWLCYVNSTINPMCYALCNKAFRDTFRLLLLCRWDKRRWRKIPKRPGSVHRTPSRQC
CHRM1 antagonist – human CHRM1 antagonism; 360,000 compounds, 1.3% hits; inhibition, % at 3 µM; CHO-K1 hM1, Fluo-8 calcium fluorescence, ACh EC80 antagonist;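 active = percent inhibition above its own plate's cutoff, namely the mean of that plate's compound wells plus 3 SD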;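 also: peak over basal fluorescence ratio during 140 s after agonist addition; 0% = ACh EC80 plus DMSO and 100% = DMSO alone without agonist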
CHO-K1 Ca ag – nonselective activator or artifact in parental CHO-K1 cells; Fluo-8 calcium fluorescence; scaled to maximal ATP response, vehicle zero; activation, % at 3 µM; 360,000 compounds, 0.48% hits; in the data active = activation above about 15%;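 also: untransfected CHO-K1 host cells lacking M1 receptor as counterscreen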
M1 PAM parental – M1 PAM counterscreen hit in parental CHO-K1 cells | ATP EC20, Fluo-8 calcium fluorescence; 0% at ATP EC20, 100% at ATP max | activation, % at 3 µM | 360,000 compounds, 0.02% hits | AID 602247;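 active = activation above the run cutoff, the mean activation of all test compounds plus 3 SD, cut at about 40% in these data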;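 also: peak over basal fluorescence ratio in a 140 s read after ATP addition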
M1 ag – human M1 muscarinic receptor agonism | P11229 | CHO-K1 hM1, Fluo-8 calcium fluorescence, agonist mode; 0% DMSO, 100% acetylcholine EC100 | activation, % at 3 µM | 360,000 compounds, 0.33% hits;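 active = activation above the run's mean compound activation plus 3 SD, cut at about 16% in these data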;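 also: peak over basal fluorescence ratio within a 140 s kinetic read after compound addition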
CHO-K1 Ca antag – counter-screen for M1 antagonists: effect in parental CHO-K1 cells; 360,000 compounds, 0.6% hits; ATP-induced calcium, Fluo-8 fluorescence; AID 602250; inhibition, % at 3 µM;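 active = inhibition above a per-plate cutoff, the plate's mean sample inhibition plus 3 SD, cut at about 24% in these data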;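 also: 0% = DMSO plus EC80 ATP and 100% = DMSO alone without ATP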
An asterisk follows results filed as active.

SMILES	M1 PAM	CHRM1 antagonist	CHO-K1 Ca ag	M1 PAM parental	M1 ag	CHO-K1 Ca antag
CCOC(=O)C1CCCN(C/C=C/c2ccccc2)C1 (stereo not drawn)	-27	56*	0	-16	-11	4
Cn1c(-c2ccccc2)cc(=NNS(C)(=O)=O)c2cc(S(=O)(=O)O)ccc21	5	-14	0	7	-3	-8
S=C(Nc1ccccc1)N1CCN(c2ccccc2)CC1	-8	5	2	-12	2	0
Brc1ccc(CNc2ccc3ncccc3c2)cc1	-16	36*	9	-8	-2	19
c1nc(NCCN2CCOCC2)c2c3c(sc2n1)CCCCC3	-1	3	0	-4	-3	5
CCOC(=O)C1CCN(C/C=C/c2ccccc2)CC1	4	-15	1	21	-3	-13
CN(C)c1ccc(NC(=O)c2cccc(C(=O)Nc3ccc(N(C)C)cc3)n2)cc1	-1	-3	1	-12	-6	28*
O=C(COC(=O)c1cc([N+](=O)[O-])ccc1NCCO)Nc1cccc(S(=O)(=O)N2CCCC2)c1	-19	40*	0	2	-7	9
CCOC(=O)C1(Cc2ccccc2)CCCN(Cc2cnn(CC)c2)C1 (stereo not drawn)	9	-16	0	15	-5	-14
COc1ccc(C2=NS(=O)(=O)N(C)C(C(=O)Nc3ccc(C)cc3)=C2)cc1	-19	18	10	11	3	3
CCC1CCCCN1Cc1ccc(CNC(=O)CCc2nnc3ccc(N4CCCCC4)nn23)o1 (stereo not drawn)	-17	43*	0	-13	-6	-10
COc1cccc(NC(=O)CN(C)C(=O)c2cc(-c3ccccc3)nc3ccccc23)c1	-4	16	7	4	-1	3
CCCC(O)(CCN1CCOCC1)c1ccc(Cl)cc1 (stereo not drawn)	-23	45*	1	19	-6	-5
Nc1nc(NCCN2CCOCC2)nc(NCc2ccccc2)c1[N+](=O)[O-]	5	-3	3	16	-4	-11
COc1ccc(Cl)cc1NC(=O)CN(C)Cc1cccs1	2	-3	1	15	-4	-18
C=C(C)COc1ccc(-c2ncnc(C(F)(F)F)c2-c2ccccc2)c(O)c1	-26	37*	4	14	-11	-2
O=c1cc(-c2ccc(O)cc2)oc2cc(O)cc(O)c12	-1	-12	0	-12	-1	8
C1=C(CCNc2ncnc3c2[nH]c2ccccc23)CCCC1	-13	22	15*	6	-4	29*
CC1(C)C(=O)Nc2ccccc2N1C(=O)COC(=O)CSc1ccc(Cl)cc1	2	-4	2	-5	-4	-10
C[N+]1(C)CC[C@H](OC(=O)[C@@](O)(c2ccccc2)C2CCCC2)C1	-26	100*	0	-8	-7	17
COc1ccc2c(c1)OC[C@H]1[C@H]2N2C(=O)c3cc(F)ccc3NC(=O)[C@@]2(C)[C@H]1c1ccccc1	-30	83*	1	12	-7	-24
CCN(CC)CCNC(C(=O)Nc1cccc(C(C)=O)c1)c1ccccc1 (stereo not drawn)	-29	84*	-1	13	-10	4
CCn1c(N)cc(=O)[nH]c1=S	3	-11	1	13	-1	-15
COc1ccc(CCNC(=O)C(=O)NCC2OCCN2S(=O)(=O)c2ccc(Cl)cc2)cc1OC (stereo not drawn)	-8	2	8	20	1	-7
O=c1ccc(-c2ccc(S(=O)(=O)N3CCCCC3)o2)n[nH]1	1	-1	0	-25	-2	17
CCN(CC)C(=O)[C@H]1C[C@H](CC(=O)NCc2ccc(OC)c(OC)c2)C(=O)N2CCc3c([nH]c4cc(-c5ccco5)ccc34)[C@]12C	6	-10	1	-5	-5	-11
O=C(O)c1cccc(-c2ccc(/C=N/Nc3ccc([N+](=O)[O-])cc3)o2)c1	-9	27	18*	-7	17*	20
